Test results published in PubChem BioAssay AID1159580 (chemical genetic matrix, 2015).
In all, about 5,500 compounds went through this assay and about 2,000 (36%) were called active. Not shown: some 18% with an inconclusive outcome. No stated cut-off is given here; in the data, active means normalized growth mostly below about 0.91 (no sharp cut-off); inconclusive means no clear call, values can overlap the other calls; inactive means mostly above about 0.92. This is one part of the list.

Test: chemical genetic growth profiling, strain panel (AID 1159580);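 further: tested at 20 µM; growth read once vehicle control cultures reached saturation at 30 °C; 1 = growth at the plate median or of vehicle wells; lower values mean less growth of the strain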
Conditions: growth OD

Measured: normalized growth

CC[C@]12CCCN3CCc4c(n(c5ccccc45)C(=O)C1)[C@@H]32
active: S. cerevisiae deletion strains, locus YLR342W, strain FKS1 (second series), active compounds read low 1.21 [resistant]
inactive: S. cerevisiae deletion strains, locus YJL187C, strain SWE1 (second series), active compounds read low 0.966 | S. cerevisiae deletion strains, locus YJL187C, strain SWE1, active compounds read low 1.01 | S. cerevisiae deletion strains, locus YJR043C, strain POL32, active compounds read low 0.998 | S. cerevisiae deletion strains, locus YKL009W, strain mrt4, active compounds read low 0.95 | S. cerevisiae deletion strains, locus YKL068W, active compounds read low 0.981 | S. cerevisiae deletion strains, locus YKL085W, strain MDH1 (second series), active compounds read low 0.976 | S. cerevisiae deletion strains, locus YKL085W, strain MDH1, active compounds read low 0.976 | S. cerevisiae deletion strains, locus YKL160W, strain elf1, active compounds read low 0.974 | S. cerevisiae deletion strains, locus YKL190W, strain CNB1, active compounds read low 0.941 | S. cerevisiae deletion strains, locus YKR001C, strain vps1, active compounds read low 0.955 | S. cerevisiae deletion strains, locus YKR026C, strain gcn3, active compounds read low 0.996 | S. cerevisiae deletion strains, locus YKR091W, strain srl3, active compounds read low 0.996 | S. cerevisiae deletion strains, locus YLL001W, strain dnm1, active compounds read low 0.956 | S. cerevisiae deletion strains, locus YLL026W, active compounds read low 0.994 | S. cerevisiae deletion strains, locus YLL041C, strain sdh2, active compounds read low 1.01 | S. cerevisiae deletion strains, locus YLR027C, strain aat2, active compounds read low 1.01 | S. cerevisiae deletion strains, locus YLR039C, strain RIC1, active compounds read low 0.741 | S. cerevisiae deletion strains, locus YLR058C, strain SHM2, active compounds read low 0.991 | S. cerevisiae deletion strains, locus YLR102C, strain apc9, active compounds read low 0.985 | S. cerevisiae deletion strains, locus YLR221C, strain rsa3, active compounds read low 1.04 | S. cerevisiae deletion strains, locus YLR258W, strain gsy2, active compounds read low 1 | S. cerevisiae deletion strains, locus YLR262C, strain YPT6 (second series), active compounds read low 0.991 | S. cerevisiae deletion strains, locus YLR262C, strain YPT6, active compounds read low 0.776 | S. cerevisiae deletion strains, locus YLR268W, strain sec22, active compounds read low 0.971 | S. cerevisiae deletion strains, locus YLR320W, strain mms22, active compounds read low 1 | S. cerevisiae deletion strains, locus YLR330W, strain CHS5, active compounds read low 0.956 | S. cerevisiae deletion strains, locus YLR342W, strain FKS1, active compounds read low 0.999 | S. cerevisiae deletion strains, locus YLR357W, strain rsc2, active compounds read low 0.994 | S. cerevisiae deletion strains, locus YLR370C, strain arc18, active compounds read low 0.996 | S. cerevisiae deletion strains, locus YLR371W, strain rom2, active compounds read low 0.983 | S. cerevisiae deletion strains, locus YLR384C, strain iki3, active compounds read low 1.03 | S. cerevisiae deletion strains, locus YLR418C, strain cdc73, active compounds read low 0.906 | S. cerevisiae deletion strains, locus YML016C, strain PPZ1, active compounds read low 1 | S. cerevisiae deletion strains, locus YML032C, strain rad52, active compounds read low 0.99 | S. cerevisiae deletion strains, locus YML120C, strain ndi1, active compounds read low 0.986 | S. cerevisiae deletion strains, locus YML124C, strain tub3, active compounds read low 0.979 | S. cerevisiae deletion strains, locus YMR058W, strain fet3, active compounds read low 1.01 | S. cerevisiae deletion strains, locus YMR078C, strain ctf18, active compounds read low 0.973 | S. cerevisiae deletion strains, locus YMR125W, strain sto1, active compounds read low 0.994 | S. cerevisiae deletion strains, locus YMR129W, active compounds read low 1 | S. cerevisiae deletion strains, locus YMR205C, strain PFK2, active compounds read low 0.991 | S. cerevisiae deletion strains, locus YMR223W, strain ubp8, active compounds read low 0.968 | S. cerevisiae deletion strains, locus YMR231W, strain pep5, active compounds read low 0.997 | S. cerevisiae deletion strains, locus YMR307W, strain GAS1, active compounds read low 0.685 | S. cerevisiae deletion strains, locus YNL067W, strain RPL9B, active compounds read low 0.906 | S. cerevisiae deletion strains, locus YNL071W, strain lat1, active compounds read low 0.996 | S. cerevisiae deletion strains, locus YNL209W, strain ssb2, active compounds read low 0.983 | S. cerevisiae deletion strains, locus YNL233W, strain BNI4, active compounds read low 0.943 | S. cerevisiae deletion strains, locus YNL248C, strain rpa49, active compounds read low 1.02 | S. cerevisiae deletion strains, locus YNL250W, strain rad50, active compounds read low 0.988 | S. cerevisiae deletion strains, locus YNL271C, strain bni1, active compounds read low 0.978 | S. cerevisiae deletion strains, locus YNL298W, strain CLA4, active compounds read low 0.998 | S. cerevisiae deletion strains, locus YNL307C, strain MCK1, active compounds read low 0.984 | S. cerevisiae deletion strains, locus YNL322C, strain KRE1 (second series), active compounds read low 0.979 | S. cerevisiae deletion strains, locus YNL322C, strain KRE1, active compounds read low 0.983 | S. cerevisiae deletion strains, locus YNR049C, strain mso1, active compounds read low 1.01 | S. cerevisiae deletion strains, locus YNR052C, strain pop2, active compounds read low 0.986 | S. cerevisiae deletion strains, locus YOL012C, strain htz1 0.684 | S. cerevisiae deletion strains, locus YOL147C, strain pex11, active compounds read low 0.989 | S. cerevisiae deletion strains, locus YOR001W, strain rrp6, active compounds read low 1.02 | S. cerevisiae deletion strains, locus YOR061W, strain CKA2, active compounds read low 0.966 | S. cerevisiae deletion strains, locus YOR069W, strain VPS5, active compounds read low 0.987 | S. cerevisiae deletion strains, locus YOR070C, strain gyp1, active compounds read low 1 | S. cerevisiae deletion strains, locus YOR080W, strain dia2, active compounds read low 1 | S. cerevisiae deletion strains, locus YOR083W, strain WHI5, active compounds read low 0.972 | S. cerevisiae deletion strains, locus YOR106W, strain vam3, active compounds read low 0.981 | S. cerevisiae deletion strains, locus YOR136W, strain idh2, active compounds read low 0.977 | S. cerevisiae deletion strains, locus YOR144C, strain elg1, active compounds read low 0.99 | S. cerevisiae deletion strains, locus YOR184W, strain ser1, active compounds read low 0.94 | S. cerevisiae deletion strains, locus YOR265W, strain rbl2, active compounds read low 0.994 | S. cerevisiae deletion strains, locus YOR270C, strain vph1, active compounds read low 1.06 | S. cerevisiae deletion strains, locus YOR290C, strain snf2, active compounds read low 0.98 | S. cerevisiae deletion strains, locus YOR316C, strain cot1, active compounds read low 0.987 | S. cerevisiae deletion strains, locus YPL051W, strain arl3, active compounds read low 0.968 | S. cerevisiae deletion strains, locus YPL078C, strain atp4, active compounds read low 0.969 | S. cerevisiae deletion strains, locus YPL106C, strain sse1, active compounds read low 0.973 | S. cerevisiae deletion strains, locus YPL240C, strain hsp82, active compounds read low 1 | S. cerevisiae deletion strains, locus YPL241C, strain CIN2, active compounds read low 0.991 | S. cerevisiae deletion strains, locus YPR119W, strain clb2, active compounds read low 0.976 | S. cerevisiae deletion strains, locus YPR141C, strain kar3, active compounds read low 0.977 | S. cerevisiae deletion strains, locus YPR163C, strain tif3, active compounds read low 0.988 | S. cerevisiae deletion strains, locus YPR167C, strain met16, active compounds read low 0.974 | S. cerevisiae deletion strains, strain wtn01, active compounds read low 0.973 | S. cerevisiae strains, strain wild type, active compounds read low 0.967
